Compound activity as filed in PubChem.
A selection: hits, their analogues and other compounds. The true share with any hit is near 3.2%.
CDK5 p35 inh – blocks human CDK5/p35 kinase activity; Q00535+Q15078; Recombinant CDK5/p35, ADP-Glo luminescence, 60 min; inhibition, % at 10 µM; 330,000 compounds, 0.01% hits;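 active = highest replicate inhibition of at least 50% and at least 75% of replicates reaching 50%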;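 also: plate controls were DMSO neutral control for no effect and GW8510 at 10 µM for full effect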
Target sequence (Q00535 whole entry, looked up): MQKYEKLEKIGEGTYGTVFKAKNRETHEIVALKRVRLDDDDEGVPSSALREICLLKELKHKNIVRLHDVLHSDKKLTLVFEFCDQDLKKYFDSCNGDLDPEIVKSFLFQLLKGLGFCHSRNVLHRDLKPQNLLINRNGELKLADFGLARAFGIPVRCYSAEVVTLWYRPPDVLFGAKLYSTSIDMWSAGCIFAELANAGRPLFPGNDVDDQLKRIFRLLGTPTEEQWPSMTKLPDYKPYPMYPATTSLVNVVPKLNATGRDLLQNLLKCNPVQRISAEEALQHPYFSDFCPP
Target sequence (Q15078 whole entry, looked up): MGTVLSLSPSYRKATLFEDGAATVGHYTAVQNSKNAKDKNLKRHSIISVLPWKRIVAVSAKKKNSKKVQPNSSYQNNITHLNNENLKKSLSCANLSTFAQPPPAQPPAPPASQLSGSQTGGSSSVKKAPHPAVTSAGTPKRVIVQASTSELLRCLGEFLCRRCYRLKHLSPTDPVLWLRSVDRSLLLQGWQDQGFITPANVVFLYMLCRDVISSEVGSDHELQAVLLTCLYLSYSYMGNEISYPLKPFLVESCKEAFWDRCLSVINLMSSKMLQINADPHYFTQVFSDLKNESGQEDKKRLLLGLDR
dFosB act-1 – activators of mouse delta FosB homodimer | purified delta FosB, TAMRA-CDK5 oligo fluorescence polarization; percent of positive-control signal above neutral wells | activation, % at 25 µM | 340,000 compounds, 0.99% hits | AID 493131;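 active = mean activation above about 17%, with every replicate also reaching it, limit read from the data, passing the limit was not always enough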
DYRK1A inh – inhibitors of rat Dyrk1A kinase; Q63470; ADP-Glo luminescence, NFATc1 peptide; inhibition, % at 12.5 µM; 310,000 compounds, 0.43% hits; in the data active = inhibition above about 50%;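 also: plate controls were vehicle with enzyme for no effect and no enzyme for full effect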
Rtt109 HAT inh – blocks Candida albicans Rtt109/Vps75 acetyltransferase activity. purified Rtt109/Vps75, ThioGlo CoA-SH fluorescence, 4 h. inhibition, % at 34.9 µM. 330,000 compounds, 0.16% hits;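 active = inhibition of at least 50% in every replicate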
esBAF inh – blocks esBAF chromatin remodeling in mouse ES cells | reporter increase, % at 12.5 µM | AID 602393 | Bmi1-luciferase knock-in reporter, 24 h; 100% = twice the neutral-well signal | 350,000 compounds, 2% hits; in the data active = activation above about 40%;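 also: 0% = median of the plate's neutral control wells and 100% = double that signal; a rise in the Bmi1 reporter signal indicates esBAF inhibition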
SMARCA2 act – increases SMARCA2 function in MMTV reporter cells; MG213 cells, MMTV-luciferase reporter, dexamethasone, overnight; activation, % at 9.1 µM; 370,000 compounds, 1% hits; in the data active = activation above about 7.8%;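 also: 0% = vehicle wells and 100% = reference activator wells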
dFosB act-2 – activators of mouse delta FosB homodimer DNA binding | 2,400 tested, under 10 active | shares compounds with dFosB act-1 | activation, % at 24.9 µM | purified delta FosB, TAMRA-CDK5 oligo fluorescence polarization; normalised: neutral wells 0, positive control 100;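 active = highest replicate activation at or above 34% and every replicate reaching that threshold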;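 also: higher polarization means more probe DNA bound by delta FosB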
ADP-Glo artifact – counter-screen for Dyrk1A inhibitors: ADP-Glo luciferase artifacts. shares compounds with DYRK1A inh. ADP-Glo luciferase artifact assay, no Dyrk1A, luminescence. AC50, µM (top dose mostly 12 µM), inactives show top-dose activity change, negative = inhibition. 1,300 tested, under 10 active;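 active = fitted half-maximal dose AC50 no more than ten times the top valid tested dose, with luminescence dropping as dose rises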
SMARCA2 act conf – SMARCA2 activation, confirmation screen; shares compounds with SMARCA2 act; MG213 cells, MMTV-luciferase with dexamethasone, luminescence, overnight; MG213 cells expressing E1A, Rb sequestered; DMSO wells 0%, reference activator 100%; activation, % at 9.1 µM; 3,500 compounds, 30% hits;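 active = activation above its plate's cutoff, the mean activation of tested wells plus 3 SD, cut at about 7.9% in these data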
VP16 Luc act – counter-screen for SMARCA2 activators: GAL4-VP16 luciferase reporter activation. AID 686939. activation, % at 9.1 µM. 3,500 compounds, 41% hits. shares compounds with SMARCA2 act. HEK293 GAL4-VP16 pG5luc reporter, luciferase luminescence; scaled: DMSO wells 0%, SAHA wells 100%;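 active = activation above the solvent-only control well mean plus 3 SD, averaged across control plates, cut at about 5.2% in these data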
Active calls of the source: *; . = not tested or not shown.

SMILES | CDK5 p35 inh | dFosB act-1 | DYRK1A inh | Rtt109 HAT inh | esBAF inh | SMARCA2 act | dFosB act-2 | SMARCA2 act conf | VP16 Luc act | others
CCc1nnc2n1N=C(c1ccc(-c3cc(Cl)ccc3Cl)o1)CS2 | 0 | 30* | 2 | 7 | 2 | 8.9* | -1 | 1 | 2
CC(=O)c1ccc(NC(=O)Nc2cccc(Cl)c2)cc1 | -1 | -15 | 38 | 15 | . | -1 | . | . | .
O=C(Nc1ccc(-c2nc3ccccc3[nH]2)cc1)c1ccc2c(c1)OCO2 | 0 | 58* | 2 | 2 | 45* | 19* | -1 | 13* | 4
CCOc1cc2[nH]c(=S)n(Cc3ccc(C(=O)NCCCN4CCOCC4)cc3)c(=O)c2cc1OCC | 0 | 9 | -6 | -6 | -2 | -2 | . | . | .
O=C1Cc2c([nH]c3ccc([N+](=O)[O-])cc23)-c2ccccc2N1 | 2 | 31* | . | -10 | . | 13* | 3 | 11* | -2
CC(=O)Nc1ccc2nc(NC(=O)c3cccs3)sc2c1 | 0 | 22* | -1 | -1 | -34 | 9.1* | -2 | 8.7* | 9.8*
CCCN1[C@H](C(=O)OC)[C@@H](CO)[C@@H]2Cn3c(ccc(-c4ccc(F)cc4)c3=O)[C@@H]21 | . | . | . | . | -7 | . | . | . | .
OCCCCCN=c1cc(-c2ccccc2)oc2ccc(Cl)cc12 | 2 | 21* | 3 | 7 | 78* | 13* | 4 | 19* | 1
Cc1ccc(S(=O)(=O)Nc2ccc3c(c2)C(=O)N([C@H](C)CO)C[C@H](C)[C@H](CN(C)S(=O)(=O)c2cn(C)cn2)OCCCC[C@H](C)O3)cc1 | . | . | . | . | -3 | . | . | . | .
COc1cc(/C=C2/SC(=O)NC2=O)ccc1Oc1ccc([N+](=O)[O-])cc1[N+](=O)[O-] | 1 | -1 | 80* | 3 | . | -3 | . | . | . | ADP-Glo artifact=9%
O=c1[nH]cnc2cc(-c3ccc(Br)cc3)sc12 | -1 | 45* | 8 | -12 | 17 | 10* | 7 | 5 | 3
Cc1noc(NS(=O)(=O)c2ccc(N/C=C\C(=O)c3ccccc3)cc2)c1C | -10 | 8 | 11 | -4 | . | 4 | . | . | .
O=c1[nH]c(-c2cccnc2)nc2ccccc12 | -1 | -13 | 14 | -10 | -5 | -2 | . | . | .
C/C(N)=C(/C#N)C(=O)CSc1nc2ccccc2c(=O)n1Cc1ccc(F)cc1 | 0 | -9 | 21 | 2 | -9 | -3 | . | . | .
COc1ccc(CN(C)C[C@@H]2Oc3ccc(NC(=O)Nc4ccc(F)cc4)cc3CC(=O)N([C@@H](C)CO)C[C@@H]2C)cc1 | . | . | . | . | -6 | . | . | . | .
COc1ccccc1NC(=O)Nc1nc2ccc(S(N)(=O)=O)cc2s1 | 1 | 49* | -1 | 3 | 48* | 10* | -6 | 15* | 6.3*
O=C(NCc1cccc(F)c1)[C@@H]1[C@@H](CO)[C@@H]2Cn3c(cccc3=O)[C@H]1N2 | . | . | . | . | 2 | . | . | . | .
NS(=O)(=O)c1ccc(NC(=O)CSc2nnc(NC3CC3)s2)cc1 | -4 | 0 | -6 | 4 | 5 | 0 | . | . | .
COc1ccc2cc(-c3cccnc3)ncc2c1 | 5 | -2 | 68* | -3 | 33 | 7 | . | . | . | ADP-Glo artifact=12%
O=C(Cc1csc(Nc2nc(=S)[nH]c3ccccc23)n1)NCCCN1CCN(c2ccccc2F)CC1 | 1 | 20* | 1 | 17 | 2 | 15* | 3 | 9.6* | 2
COc1ccc(Br)cc1C(=O)Nc1ccc(C(=O)NCC(C)C)cc1 | -2 | -4 | -8 | 6 | -12 | -1 | . | . | .
